A short description of assay [1]: NCI Yeast Anticancer Drug Screen. Data for the rad50 strain (AID 155).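 Note: 0% = growth of vehicle-only cultures of the same strain.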 The conditions noted are these: S. cerevisiae rad50 strain growth inhibition, active compounds read high. In a few lines: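 Genetically altered yeast (DNA repair pathway); compound treatment; growth inhibition vs vehicle ctrl.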
Assay [2] can be described thus: NCI Yeast Anticancer Drug Screen. Data for the mec2-1 strain (AID 157). The note with it: S. cerevisiae mec2-1 strain, active compounds read high. In a few lines: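 Readout is yeast growth inhibition, normalised to vehicle-treated controls, in the mec2-1 strain exposed to compound.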
Assay [3] can be described thus: NCI Yeast Anticancer Drug Screen. Data for the sgs1 mgt1 strain (AID 161).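 Note: 0% = growth of cultures given vehicle only.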 The conditions noted are these: S. cerevisiae sgs1 mgt1 strain, active compounds read high. In a few lines: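 Compounds are added to genetically altered yeast, and growth is compared with cultures given vehicle alone to give percent inhibition.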
The nature of assay [4]: NCI Yeast Anticancer Drug Screen. Data for the cln2 rad14 strain (AID 165).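 Note: 0% = growth equal to vehicle treated cultures.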 The conditions noted are these: S. cerevisiae cln2 rad14 strain, active compounds read high. The procedure, abridged: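 Relative to vehicle controls, growth inhibition of compound-treated cln2 rad14 yeast was recorded.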
Assay [5] can be described thus: NCI Yeast Anticancer Drug Screen. Data for the bub3 strain (AID 167). The conditions noted are these: S. cerevisiae bub3 mutant strain, active compounds read high. In a few lines:
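Yeast carrying a defined mutation is treated with each compound, and growth is compared with that of vehicle-exposed cells to give inhibition.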

The nature of assay [6]: NCI Yeast Anticancer Drug Screen. Data for the mlh1 rad18 strain (AID 175). The note with it: S. cerevisiae mlh1 rad18 strain growth inhibition, active compounds read high. The procedure, abridged:
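Test agents were incubated with a yeast strain of defined genotype (DNA damage repair defect). Inhibition of growth was derived by comparison with vehicle-exposed cultures.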

Setting [7] is: at 5.0 µM (retest, dose inferred, filed as 0.5).
Setting [8] is: at 50.0 µM (retest, dose inferred, filed as 5.0).

About 79,000 compounds went through this panel and 15% of them were active in at least one assay; those are over-represented in the sample as a whole. Unmarked numbers belong to inactive results. Calls of active or inactive are those of the source. Cut-off read from the data, not from the text of the source: active = growth inhibition above about 70%; inactive = the rest.

Consider seven compounds from PubChem BioAssay (NCI).

For the compound `CCOc1ccc2nc([NH-])sc2c1.CCOc1ccc2nc([NH-])sc2c1.CCOc1ccc2nc([NH-])sc2c1.CCOc1ccc2nc([NH-])sc2c1.[Cl][Rh][Cl]`, the growth inhibition in assay [1] (setting [7]) was -5%; in assay [1] (setting [8]), 46%; in assay [1] (at 50.0 µM), 29.9%; in assay [2] (setting [7]), 0%; in assay [2] (setting [8]), 32%; in assay [2] (at 50.0 µM), 31.6%. Besides, the growth inhibition was 4% in assay [3] (setting [7]); 63% in assay [3] (setting [8]); 67.2% in assay [3] (at 50.0 µM); -5% in assay [4] (setting [7]); 26% in assay [4] (setting [8]); 30.1% in assay [4] (at 50.0 µM). For the same compound, the growth inhibition in assay [5] (setting [7]) was -10%; in assay [5] (setting [8]), 34%; in assay [5] (at 50.0 µM), 0.25%; in assay [6] (setting [7]) it was 6%; in assay [6] (setting [8]), 81% (active); in assay [6] (at 50.0 µM), 80% (active).
With `CCCCCC(/C=N/Nc1nc(C)cc(=O)[nH]1)=C\c1ccccc1`, the growth inhibition in assay [1] (setting [7]) was 9%; in assay [1] (setting [8]), 45%; in assay [1] (at 50.0 µM) it was 31.3%; in assay [2] (setting [7]), -1%; in assay [2] (setting [8]), 50%; in assay [2] (at 50.0 µM), 30.8%. In addition, the growth inhibition was 3% in assay [3] (setting [7]); 81% (active) in assay [3] (setting [8]); 29.9% in assay [3] (at 50.0 µM); 3% in assay [4] (setting [7]); 39% in assay [4] (setting [8]); 44.1% in assay [4] (at 50.0 µM). In addition, the growth inhibition in assay [5] (setting [7]) is -1%; in assay [5] (setting [8]) it was 83% (active); in assay [5] (at 50.0 µM) it was 53%; in assay [6] (setting [7]), -8%; in assay [6] (setting [8]) it was 37%; in assay [6] (at 50.0 µM) it was 70.5% (active).
Consider `O=[N+]([O-])c1cc(Cl)cc2c1nc(NCCO)c1ccccc12`, for which the growth inhibition in assay [1] (setting [7]) was 76% (active); in assay [1] (setting [8]), 90% (active); in assay [1] (at 50.0 µM) it was 75.1% (active); in assay [2] (setting [7]), 26%; in assay [2] (setting [8]), 67%; in assay [2] (at 50.0 µM) it was 45.2%. Also, the growth inhibition in assay [3] (setting [7]) is 63%; in assay [3] (setting [8]), 93% (active); in assay [3] (at 50.0 µM) it was 79.7% (active); in assay [4] (setting [7]) it was 46%; in assay [4] (setting [8]), 79% (active); in assay [4] (at 50.0 µM) it was 65%. For the same compound, the growth inhibition in assay [5] (setting [7]) was 20%; in assay [5] (setting [8]), 85% (active); in assay [5] (at 50.0 µM), 79.9% (active); in assay [6] (setting [7]), 86% (active); in assay [6] (setting [8]), 93% (active); in assay [6] (at 50.0 µM), 89.5% (active).
Turning to `CCN(CC)CCCC(C)Nc1cc(C)nc2c1ccc1c2ccc2c(NC(C)CCCN(CC)CC)cc(C)nc21` (stereo unspecified), the growth inhibition in assay [1] (setting [7]) was -2%; in assay [1] (setting [8]), 61%; in assay [1] (at 50.0 µM) it was 58.1%; in assay [2] (setting [7]), -39%; in assay [2] (setting [8]) it was 91% (active); in assay [2] (at 50.0 µM), 53.7%. Also, the growth inhibition is -1% in assay [3] (setting [7]); 59% in assay [3] (setting [8]); 49.5% in assay [3] (at 50.0 µM); 7% in assay [4] (setting [7]); 20% in assay [4] (setting [8]); 71.4% (active) in assay [4] (at 50.0 µM). The growth inhibition in assay [5] (setting [7]) was -2%; in assay [5] (setting [8]), 96% (active); in assay [5] (at 50.0 µM) it was 96.3% (active); in assay [6] (setting [7]), -1%; in assay [6] (setting [8]), 85% (active); in assay [6] (at 50.0 µM), 54.2%.
Turning to `OC1c2cc(Cl)cc(Cl)c2OC2(N3CCCC3)CCCCC12` (stereo unspecified), the growth inhibition in assay [1] (setting [7]) is 62%; in assay [1] (setting [8]), 94% (active); in assay [1] (at 50.0 µM), 81.5% (active); in assay [2] (setting [7]), 37%; in assay [2] (setting [8]), 87% (active); in assay [2] (at 50.0 µM), 46.1%. Moreover, the growth inhibition is 44% in assay [3] (setting [7]); 87% (active) in assay [3] (setting [8]); 82% (active) in assay [3] (at 50.0 µM); 34% in assay [4] (setting [7]); 47% in assay [4] (setting [8]); 19.1% in assay [4] (at 50.0 µM). Further, the growth inhibition in assay [5] (setting [7]) is 51%; in assay [5] (setting [8]) it was 96% (active); in assay [5] (at 50.0 µM), 73.3% (active); in assay [6] (setting [7]), 61%; in assay [6] (setting [8]) it was 96% (active); in assay [6] (at 50.0 µM), 73.6% (active).
Take `CCc1c(O)c(O)c(C(C)=O)c2c(O)c(-c3c(C)cc4c(CC)c(O)c(O)c(C(C)=O)c4c3O)c(C)cc12`: the growth inhibition in assay [1] (setting [7]) was -13%; in assay [1] (setting [8]) it was 96% (active); in assay [1] (at 50.0 µM), 94.2% (active); in assay [2] (setting [7]), 9%; in assay [2] (setting [8]), 96% (active); in assay [2] (at 50.0 µM) it was 95.3% (active). The growth inhibition is -10% in assay [3] (setting [7]); 96% (active) in assay [3] (setting [8]); 95.2% (active) in assay [3] (at 50.0 µM); -20% in assay [4] (setting [7]); 94% (active) in assay [4] (setting [8]); 92.9% (active) in assay [4] (at 50.0 µM). For the same compound, the growth inhibition is 11% in assay [5] (setting [7]); 97% (active) in assay [5] (setting [8]); 95.7% (active) in assay [5] (at 50.0 µM); 7% in assay [6] (setting [7]); 96% (active) in assay [6] (setting [8]); 95.5% (active) in assay [6] (at 50.0 µM).
`Nc1nnc2nc(C(C(=O)c3ccccc3Cl)c3nc4nnc(N)n4[nH]c3=O)c(=O)[nH]n12`: the growth inhibition was -2% in assay [1] (setting [7]); -4% in assay [1] (setting [8]); 93.8% (active) in assay [1] (at 50.0 µM); 1% in assay [2] (setting [7]); 0% in assay [2] (setting [8]); 99.8% (active) in assay [2] (at 50.0 µM). Moreover, the growth inhibition is -2% in assay [3] (setting [7]); -2% in assay [3] (setting [8]); 41.5% in assay [3] (at 50.0 µM); -1% in assay [4] (setting [7]); -2% in assay [4] (setting [8]); 74.6% (active) in assay [4] (at 50.0 µM). In addition, the growth inhibition in assay [5] (setting [7]) was -1%; in assay [5] (setting [8]), -7%; in assay [5] (at 50.0 µM) it was 99.5% (active); in assay [6] (setting [7]), 0%; in assay [6] (setting [8]), -4%; in assay [6] (at 50.0 µM), 96.5% (active).
